Assay results taken from PubChem BioAssay AID1159580 (chemical genetic matrix, 2015).
Values joined by “and” are separate entries in the source; they are usually repeats but may differ in a detail not shown here. Equal values may be shown once. The campaign covered roughly 5,500 compounds. About 2,000 (36%) were called active. Not shown: some 18% with an inconclusive outcome. Rule as the data show it: active = normalized growth mostly below about 0.91 (no sharp cut-off); inconclusive = no clear call, values can overlap the other calls; inactive = mostly above about 0.92. Some of the results follow.

Test: chemical genetic growth profiling, strain panel (AID 1159580);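 also: tested at 20 µM; growth read once vehicle control cultures reached saturation at 30 °C; 1 = growth at the plate median or of vehicle wells; lower values mean less growth of the strain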
Details: S. cerevisiae deletion strains, growth OD

Measured: normalized growth

CN1CCOC(c2ccccc2)c2ccccc2C1 (configuration not stated)
inactive: locus YAL013W, strain DEP1, stronger effect = lower value 1.01 | locus YAL021C, strain ccr4, stronger effect = lower value 0.949 | locus YAL026C, strain drs2, stronger effect = lower value 0.969 | locus YAL030W, strain snc1, stronger effect = lower value 0.976 | locus YBL061C, strain skt5, stronger effect = lower value 0.979 | locus YBR009C, strain hhf1, stronger effect = lower value 0.984 | locus YBR021W, strain FUR4, stronger effect = lower value 1.07 | locus YBR023C, strain chs3, stronger effect = lower value 0.974 | locus YBR171W, strain sec66, stronger effect = lower value 0.976 | locus YBR229C, strain ROT2, stronger effect = lower value 1 | locus YBR231C, strain swc5, stronger effect = lower value 0.977 | locus YBR279W, strain paf1, stronger effect = lower value 0.975 | locus YCL011C, strain gbp2, stronger effect = lower value 0.966 | locus YCL016C, strain dcc1, stronger effect = lower value 1 | locus YCL029C, strain bik1, stronger effect = lower value 1.04 | locus YCL061C, strain MRC1, stronger effect = lower value 0.979 | locus YCL069W, strain vba3, stronger effect = lower value 0.984 | locus YCR088W, strain abp1, stronger effect = lower value 0.973 | locus YDL005C, strain med2, stronger effect = lower value 0.979 | locus YDL035C, strain GPR1, stronger effect = lower value 1 | locus YDL040C, strain nat1, stronger effect = lower value 0.967 | locus YDL074C, strain BRE1, stronger effect = lower value 1.05 | locus YDL101C, strain DUN1, stronger effect = lower value 1.02 | locus YDL134C, strain PPH21, stronger effect = lower value 1 | locus YDL185W, strain tfp1, stronger effect = lower value 1.02 | locus YDL192W, strain arf1, stronger effect = lower value 1.02 | locus YDR001C, strain nth1, stronger effect = lower value 0.974 | locus YDR069C, strain doa4, stronger effect = lower value 0.91 | locus YDR101C, strain arx1, stronger effect = lower value 1.01 | locus YDR137W, strain rgp1, stronger effect = lower value 0.988 | locus YDR150W, strain NUM1, stronger effect = lower value 0.992 | locus YDR159W, strain sac3, stronger effect = lower value 0.916 | locus YDR162C, strain NBP2, stronger effect = lower value 1.01 | locus YDR195W, strain ref2 0.941 | locus YDR297W, strain sur2, stronger effect = lower value 0.985 | locus YDR318W, strain mcm21, stronger effect = lower value 1.03 | locus YDR334W, strain swr1, stronger effect = lower value 0.917 | locus YDR335W, strain msn5, stronger effect = lower value 0.995 | locus YDR388W, stronger effect = lower value 1.02 | locus YDR392W, strain spt3, stronger effect = lower value 0.987 | locus YDR502C, strain sam2, stronger effect = lower value 1.01 | locus YEL003W, strain gim4, stronger effect = lower value 0.989 | locus YEL037C, strain rad23, stronger effect = lower value 0.985 | locus YEL061C, strain CIN8 (second series), stronger effect = lower value 0.971 | locus YEL061C, strain CIN8, stronger effect = lower value 1 | locus YER015W, strain faa2, stronger effect = lower value 0.992 | locus YER016W, strain bim1, stronger effect = lower value 0.975 | locus YER110C, stronger effect = lower value 1.02 | locus YER111C, strain swi4, stronger effect = lower value 0.971 | locus YER155C, strain BEM2 (second series), stronger effect = lower value 1.01 | locus YER155C, strain BEM2, stronger effect = lower value 1.01 | locus YER167W, strain BCK2, stronger effect = lower value 1.01 | locus YFR010W, strain ubp6, stronger effect = lower value 0.966 | locus YGL078C, strain dbp3, stronger effect = lower value 1.02 | locus YGL086W, strain mad1, stronger effect = lower value 0.998 | locus YGL167C, strain pmr1, stronger effect = lower value 0.981 | locus YGL173C, strain kem1, stronger effect = lower value 0.958 | locus YGL227W, strain vid30, stronger effect = lower value 0.951 | locus YGL240W, strain doc1, stronger effect = lower value 0.977 | locus YGL248W, strain PDE1, stronger effect = lower value 1.01 | locus YGL253W, strain hxk2, stronger effect = lower value 0.963 | locus YGR078C, strain PAC10, stronger effect = lower value 1.02 | locus YGR135W, strain pre9, stronger effect = lower value 1.02 | locus YGR229C, strain SMI1, stronger effect = lower value 0.987 | locus YGR252W, strain gcn5, stronger effect = lower value 0.997 | locus YHR013C, strain ard1, stronger effect = lower value 0.992 | locus YHR027C, strain rpn1, stronger effect = lower value 0.98 | locus YHR030C, strain SLT2, stronger effect = lower value 1 and 0.998 | locus YHR079C, strain IRE1 (second series), stronger effect = lower value 1.02 | locus YHR079C, strain IRE1, stronger effect = lower value 0.985 | locus YHR094C, strain hxt1, stronger effect = lower value 1.01 | locus YHR129C, strain ARP1, stronger effect = lower value 1.01 | locus YHR142W, strain chs7, stronger effect = lower value 0.963 | locus YHR200W, strain rpn10, stronger effect = lower value 1.02 | locus YIL066C, strain RNR3, stronger effect = lower value 1.01 | locus YIL073C, strain SPO22, stronger effect = lower value 1.06 | locus YIL125W, strain kgd1, stronger effect = lower value 1.01 | locus YIR030C, strain dcg1, stronger effect = lower value 1.02 | locus YJL092W, strain hpr5, stronger effect = lower value 0.986 | locus YJL095W, strain BCK1 (second series), stronger effect = lower value 0.975 | locus YJL095W, strain BCK1, stronger effect = lower value 1.02 and 0.995 | locus YJL115W, strain asf1, stronger effect = lower value 0.949 | locus YJL129C, strain trk1, stronger effect = lower value 0.968 | locus YJL134W, strain LCB3, stronger effect = lower value 1 | locus YJL154C, strain vps35, stronger effect = lower value 0.95 | locus YJL164C, strain tpk1, stronger effect = lower value 0.984 | locus YJL166W, strain qcr8, stronger effect = lower value 0.968 | locus YJL168C, strain set2, stronger effect = lower value 1.02 | locus YJL187C, strain SWE1 (second series), stronger effect = lower value 1.02 | locus YJL187C, strain SWE1, stronger effect = lower value 0.985 | locus YJR043C, strain POL32, stronger effect = lower value 1.03 | locus YJR066W, strain TOR1, stronger effect = lower value 0.945
